Data published in the supplement of paper PMC8975748.

System: Saccharomyces cerevisiae BY4741 SeMeCo community
Test: z-score of subpopulation abundance vs DMSO median, subpopulation auxotrophic for L; higher = larger share of this subpopulation than in DMSO controls
Conditions: 10 µM; 24 h; SM minimal medium; subpopulation (auxotrophy): L
Method in brief: (§1)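 Scoring was based on each subpopulation's abundance, expressed as a z-score against the vehicle-well median. A Saccharomyces cerevisiae BY4741 community with four plasmids, each restoring one auxotrophy and encoding a distinct fluorescent protein, was pre-grown overnight to OD600 1.0, diluted to 0.3, and added at 70 µl to 384-well plates acoustically predosed with library drugs (10 µM final). It then grew 24 h in minimal SM medium before paraformaldehyde fixation and automated confocal microscopy, with single-auxotroph fluorescent strains setting thresholds and autofluorescence correction.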

| Structure (SMILES) | z-score of subpopulation abundance |
| --- | --- |
| CN(C)CC(c1ccc(O)cc1)C1(O)CCCCC1 (centres undefined) [Desvenlafaxine] | -0.35 |
| Cc1ncc([N+](=O)[O-])n1CCOC(=O)c1ccccc1 [Metronidazole Benzoate] | -0.6 |
| O=C1C(CC[S+]([O-])c2ccccc2)C(=O)N(c2ccccc2)N1c1ccccc1 (racemic) [(+/-)-Sulfinpyrazone] | -0.72 |
| COc1ccccc1OCC(O)CN1CCN(CC(=O)Nc2c(C)cccc2C)CC1 (centres undefined) [Ranolazine 2HCl] | 0.24 |

System: Saccharomyces cerevisiae BY4741 SeMeCo community
Test: z-score of subpopulation abundance vs DMSO median, subpopulation auxotrophic for U; higher = larger share of this subpopulation than in DMSO controls
Conditions: 10 µM; 24 h; SM minimal medium; subpopulation (auxotrophy): U
Method in brief: as §1

| Structure (SMILES) | z-score of subpopulation abundance |
| --- | --- |
| CCCCCOc1ccc(-c2ccc(-c3ccc(C(=O)N[C@H]4C[C@@H](O)[C@@H](O)NC(=O)[C@@H]5[C@@H](O)[C@@H](C)CN5C(=O)[C@H]([C@@H](C)O)NC(=O)[C@H]([C@H](O)[C@@H](O)c5ccc(O)cc5)NC(=O)[C@@H]5C[C@@H](O)CN5C(=O)[C@H]([C@@H](C)O)NC4=O)cc3)cc2)cc1 | 0.13 |
| Cc1ccnc(NS(=O)(=O)c2ccc(N)cc2)n1 [Sulfamerazine] | -0.62 |
| O=C(O)c1cc(-c2ccc(F)cc2F)ccc1O [Diflunisal] | -2.37 |
| C[C@@H]1[C@H](O)[C@@H](C)/C=C/C=C/C=C/C=C/C=C/C=C/C=C/[C@H](O[C@@H]2O[C@H](C)[C@@H](O)[C@H](N)[C@@H]2O)C[C@@H]2O[C@](O)(C[C@@H](O)C[C@@H](O)[C@H](O)CC[C@@H](O)C[C@@H](O)CC(=O)O[C@H]1C)C[C@H](O)[C@H]2C(=O)O [Amphotericin B] | -0.38 |
| CO/N=C(\C(=O)N[C@@H]1C(=O)N2C(C(=O)O)=CCS[C@H]12)c1csc(N)n1 [Ceftizoxime sodium] | -0.03 |
